Many of the other results were omitted from the sample, so hits are more common in it than they were.
ALOX15B inhib = 15-hLO-2 (ALOX15B) enzyme inhibition. Potency, µM (series often up to 57.1 µM), without a hit: at the top dose activity change, negative = inhibition, actives largely listed as inhibitors. hit rate 0.56% among 110,000. purified 15hLO-2, xylenol orange hydroperoxide absorbance. O15296; further: nearly all actives have a fitted effect of over 60% in size
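Purified human 15hLO-2 (50 nM final) preincubated with compounds 15 min at room temperature in 25 mM Hepes pH 7.5, 0.01% Triton X-100, then 45 uM arachidonic acid added for 90 min; hydroperoxide detected via ferrous/xylenol orange, 573/405 nm absorbance ratio.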
12-hLO inh = inhibitors of human 12-lipoxygenase (ALOX12); purified 12-hLO, xylenol orange hydroperoxide absorbance; hit rate 0.12% among 150,000; P18054; Potency, µM (highest dose often 57.1 µM), inactives show top-dose activity change, negative = inhibition, most hits filed as inhibitors; AID 1452; further: nearly all actives have a fitted effect of over 55% in size
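Lipoxygenase turnover measured by absorbance at 573 and 405 nm after Fe-XO development. Human 12hLO 150 nM, arachidonate 40 uM, pH 7.0 Hepes buffer with detergent; 15 min compound preincubation, 30 min reaction.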
* = called active by the depositor; u = inconclusive; x = not tested or not shown; [ ] = dose if it differs, or a comment. The call rests on the fitted dose curve; in most records, active means well fitted curve in the direction sought with a large enough effect; inconclusive means small, poorly fitted or top-dose-only effect, or another doubt; inactive means no such curve, though single readings can be large; an effect the other way counts as inactive or inconclusive. On the % scale 0 is the no-effect control and ±100 the full control effect; potency means the concentration at half of the fitted maximal effect.

SMILES | ALOX15B inhib | 12-hLO inh
CCCC[N+]1(C)[C@@H]2CC(OC(=O)[C@@H](CO)c3ccccc3)C[C@H]1[C@H]1O[C@H]12 (some centres not stated) | -9% | -3%
CC(=O)/C=C/c1ccccc1 | -17% | -3%
Cc1c(OCC(F)(F)F)ccnc1CS(=O)c1nc2ccccc2[nH]1 (configuration not stated) | u | -11%
Oc1cc2c(cc1O)[C@H]1c3ccccc3CN[C@@H]1CC2 | u | -11%
O=C1C=CC(=O)c2c(O)cccc21 | 3.2µM* | -24%
O=C(O)c1cc[c]([Hg][Cl])cc1 | 3.2µM* | u
O=C(O)c1ccccc1-c1c2cc(Br)c(=O)cc-2oc2[c]([Hg])c(O)c(Br)cc12 | 4µM* | u
COc1cc2c(cc1OC)[C@@]13CCN4C=C5CCO[C@H]6CC(=O)N2[C@@H]1[C@@H]6[C@H]5C[C@H]43 | -3%[11.4 µM] | -2%[11.4 µM]
CC(N)C(O)c1ccc(O)c(O)c1 (configuration not stated) | -8% | -4%
COc1ccc2c(c1)CC1(CN2C)C(=O)NC(=O)N(CCc2ccccc2)C1=O (configuration not stated) | -15% | -11%
C[C@]12CC[C@H](O)C[C@@H]1CC[C@H]1[C@H]2CC[C@]2(C)[C@H](C(=O)CO)CC[C@@H]12 | -14% | -4%
C=CCN1CC[C@@]23CCCC[C@@H]2[C@@H]1Cc1ccc(O)cc13 | 5% | -5%
Oc1ccc2c3c1O[C@@H]1c4[nH]c5c(c4C[C@@]4(O)[C@@H](C2)N(CC2CC2)CC[C@]314)C[C@]1(O)[C@@H]2Cc3ccc(O)c4c3[C@@]1(CCN2CC1CC1)[C@H]5O4 | 37% | -4%
CC(C)c1cccc(O)c(=O)c1 | 13µM* | u
c1ccc2c(c1)Nc1ccccc1S2 | 5µM* | 14µM*
O=C1C=Cc2ccccc2C1=O | x | -24%
CCN(CC)c1ncnc2c1ncn2[C@@H]1O[C@@H](COP(=O)(O)OP(=O)(O)C(Br)(Br)P(=O)(O)O)[C@H](O)[C@@H]1O | 19% | -5%
N#C/C(=C\c1ccc(O)c(O)c1)C(N)=S | 25µM* | 13µM*
CNc1ccccc1C(=O)O | 6% | 6%
O=C(c1csc2c1CCCCC2)N1CCC2(CC1)OCCO2 | 11% | -5%
C=CCN1CC[C@]23c4c5ccc(O)c4O[C@@H]2C(=O)CC[C@@]3(O)[C@H]1C5 | -6% | -5%
Oc1cc2c(cc1O)[C@H]1c3ccccc3CN[C@H]1CC2 | 6.3µM* | -10%
N[C@@H](Cc1cc(O)c(O)cc1O)C(=O)O | 33% | -18%
O=C(O)CN1CCN(CC(=O)O)CC(=O)[O][Hg][O]C(=O)C1 | 0.32µM* | 0.28µM*
O=C(O)c1cccc(Cl)c1 | -4% | -4%
SMILES | ALOX15B inhib | 12-hLO inh
COC(=O)[C@]1(C)CC[C@@]2(C)CC[C@@]3(C)C4=CCc5c(cc(O)c(O)c5C)[C@]4(C)CC[C@@]3(C)C2C1 (some centres not stated) | 1% | -1%
O=C(O)[C@H]1CCN1 | 5% | 6%
CN1[C@@H]2CC[C@H]1CC(O[C@@H](c1ccccc1)c1ccccc1N)C2 (some centres not stated) | 16% | 3%
CCNC(C)(C)[C@@H](SS)c1ccc(Br)cc1 | -23%[11.4 µM] | -3%[11.4 µM]
CC[C@@H]1CN2CCc3cc(OC)c(OC)cc3[C@H]2C[C@@H]1C[C@@H]1NCCc2cc(OC)c(OC)cc21 | 30% | -5%
CC(C)C[C@H](NP(=O)(O)O[C@@H]1O[C@@H](C)[C@@H](O)[C@@H](O)[C@H]1O)C(=O)N[C@@H](Cc1c[nH]c2ccccc12)C(=O)O | 5% | 2%
CO[C@@H]([CH2][Hg])CN1C(=O)c2ccccc2S1(=O)=O.Cn1c(=O)c2nc[nH]c2n(C)c1=O | u | 0%[11.4 µM]
C[CH2][Hg][S]c1ccccc1C(=O)O | 0.63µM* | u
O=C1NC(=O)C2(Cc3ccccc3N3CCCC32)C(=O)N1Cc1ccccc1 (configuration not stated) | -10% | -17%
CCC(C)N1C(=O)NC(=O)C2(Cc3c(ccc4ccccc34)N(C)C2)C1=O (configuration not stated) | 5µM* | -18%
CC(=O)[O][Hg][c]1ccccc1 | 0.32µM* | u
CC(=O)[C@@H]1CC[C@H]2[C@H]3CC[C@H]4C[C@@H](O)CC[C@]4(C)[C@@H]3CC[C@]12C | -11% | -3%
C[C@@H](Cc1ccc2c(c1)OC(C(=O)O)(C(=O)O)O2)NC[C@H](O)c1cccc(Cl)c1 | 4% | -7%
CC1=C(O)C(=O)C=C2C1=CC=C1[C@]2(C)CC[C@@]2(C)C3C[C@](C)(C(=O)O)CC[C@@]3(C)CC[C@@]12C (some centres not stated) | 4µM* | u
O=C1NC(=O)[C@]2(Cc3ccccc3N3CCN(c4ccccc4)CC32)C(=O)N1Cc1ccccc1 (some centres not stated) | 32µM* | -18%
CCN1C[C@]2(C)CC[C@@H](O)[C@]34[C@@H]5CC6[C@@H](OC)C[C@@](O)([C@H]5[C@@H]6O)[C@@H](C[C@@H]23)[C@H]14 | 4% | -3%
COCCCOc1ccnc(CS(=O)c2nc3ccccc3[nH]2)c1C (configuration not stated) | 13µM* | -10%[0.00818 µM]
CC[C@H](CO)NC(=O)[C@@H]1C=C2c3cccc4[nH]cc(c34)C[C@@H]2N(C)C1 | -2% | -4%
CCCCCCCCCCCCCC(=O)O[C@H]1[C@@H](C)[C@@]2(O)[C@@H](C=C(CO)C[C@]3(O)C(=O)C(C)=C[C@@H]23)C2C(C)(C)[C@]21OC(C)=O (some centres not stated) | -20% | -5%
O=C(c1cc2c(s1)CCCC2)N1CCC2(CC1)OCCO2 | 7.9µM* | 1%
